The values that follow come from PubChem BioAssay AID1745857 (National Center for Advancing Translational Sciences (NCATS), 2022).

Out of some 120,000 compounds screened, about 370 (0.31%) were called active. Another 4% or so got no clear call; they are omitted. The call rests on the fitted dose curve. The sample as a whole holds a higher share of actives than the screen did.
On the % scale 0 is the no-effect control and ±100 the full control effect; potency means the concentration at half of the fitted maximal effect.

The nature of the assay: Primary qHTS Assay for Foot and Mouth Disease Virus Antivirals against NCGC Sytravon and CBC Compound Libraries: Renilla Luciferase Signal. Further: nearly all actives have a fitted effect of over 55% in size. The conditions noted are these: FMDV replicon cells; series mostly up to 57.5 µM; activity change, negative = inhibition: at the top concentration.
Turning to `Cc1ccc(NC(=O)Cn2cc(/C=C3\NC(=O)NC3=O)c3ccccc32)cc1`, the “activity change, negative = inhibition” value is -7.74% (inactive).

Turning to `CNC/C=C/COc1ccc(C)c(C)c1`, the “activity change, negative = inhibition” value was -19.2% (inactive).

`COCCCn1c(C)cc(C(=O)CSc2ncnc3ccccc23)c1C`: the Potency is 1.41 µM (active).

For `Nc1nccnc1C(=O)NCCc1ccc(F)cc1`, the “activity change, negative = inhibition” value was 9.21% (inactive).

Consider `Cc1cc(C)cc(Nc2nc(NCc3ccco3)nc3c2cnn3-c2ccccc2)c1`, for which the “activity change, negative = inhibition” value was 12.2% (inactive).

Turning to `CC(CC(=O)Nc1ccc(O)cc1)(C(=O)O)c1ccccc1` (stereo unspecified), the “activity change, negative = inhibition” value is 21.2% (inactive).

Take `Cc1ccc(-c2noc(Cn3cnc(C#N)n3)n2)cc1F`: the “activity change, negative = inhibition” value is -14.4% (inactive).

On to `CCCCn1c(=O)[nH]c(=O)c2c1nc(CSc1n[nH]c(C)n1)n2CC`, for which the “activity change, negative = inhibition” value is 17% (inactive).

For the compound `C#CC[N+]1(C)C(C)CCCC1C` (stereo unspecified), the “activity change, negative = inhibition” value is -0.993% (inactive).

In the case of `CCCn1nc(C(=O)Nc2ncc(Cc3ccc(F)cc3)s2)ccc1=O`, the Potency is 25.1 µM (active).

In the case of `Cc1ccc(C)c(NC(NC(=O)c2cccc(Cl)c2)C(Cl)(Cl)Cl)c1` (stereo unspecified), the “activity change, negative = inhibition” value was 14.8% (inactive).

For `Cc1ccc(NCc2cc3ccc(C)cc3[nH]c2=O)c(C)c1`, the “activity change, negative = inhibition” value is 59.9% (inactive).

`COc1ccc(Nc2nc(-c3ccc(NC(C)=O)cc3)cs2)cc1`: the “activity change, negative = inhibition” value was 21.3% (inactive).

In the case of `CSCCCNC(=S)NNC(N)=O`, the “activity change, negative = inhibition” value is 8.02% (inactive).

`CCCN(CC(=O)Nc1cccc(C(=O)NC2CC2)c1)Cc1nnc(-c2cccs2)o1`: the “activity change, negative = inhibition” value was 69.5% (inactive).

As to `CCOc1ccc(CCNC(=O)C(C)n2nc(C)n3c(cc4sccc43)c2=O)cc1OCC` (stereo unspecified), the “activity change, negative = inhibition” value was 9.5% (inactive).

As for `COC(=O)c1cc(NC(=O)CSc2nnc(Cc3ccc(OC)cc3)n2C)ccc1Cl`, the “activity change, negative = inhibition” value is 5.38% (inactive).

For `O=S1(=O)c2ccc(N3CCN(Cc4ccccc4F)CC3)cc2Oc2ccccc2CN1Cc1cn(Cc2ccc(Cl)cc2)nn1`, the “activity change, negative = inhibition” value was 80.6% (inactive).

As to `CCCCn1c(=O)[nH]c(=O)c2c1nc(CSc1nnc(-c3ccco3)n1C)n2CC`, the “activity change, negative = inhibition” value was 4.85% (inactive).

For `O=C(Cc1ccc(F)cc1)Nc1c(NC2CCCCC2)c2ccccc2oc1=O`, the “activity change, negative = inhibition” value was 37.2% (inactive).

For `CN(C)CCNC(C(=O)O)c1c[nH]c2cc(F)ccc12` (stereo unspecified), the “activity change, negative = inhibition” value is 3.52% (inactive).

In the case of `COC(=O)CN1CCCC1c1ccsc1` (stereo unspecified), the “activity change, negative = inhibition” value was 1.39% (inactive).

Take `C#CCN([C@H](C(=O)OC)C(C)CC)S(=O)(=O)c1ccccc1Br` (stereo partly specified): the “activity change, negative = inhibition” value was 53.7% (inactive).

As to `CCOc1ccc(-c2noc(-c3nnn(-c4ccc(C(C)C)cc4)c3N)n2)cc1`, the “activity change, negative = inhibition” value was 13.1% (inactive).

On to `COc1cc(CNC(=O)Cc2ccc(OC)c(OC)c2)ccn1`, for which the “activity change, negative = inhibition” value is 4.31% (inactive).

Turning to `COc1ccc(Cl)cc1NC(=O)COC(=O)c1nn(C)c(=O)c2ccccc12`, the “activity change, negative = inhibition” value was -3.84% (inactive).

Turning to `CC(/C=N/NC(=O)c1ccc(C)cc1)=C\c1ccccc1`, the “activity change, negative = inhibition” value was 46.3% (inactive).

As to `CC(C)Sc1c(C(C)C)cnc2c1c(=O)n(C)c(=O)n2C`, the “activity change, negative = inhibition” value is 13.9% (inactive).

Take `O=C(O)c1ccc2c(c1)N(Cc1ccc(F)cc1)C(=O)c1ccccc1S2=O` (stereo unspecified): the Potency was 8.91 µM (active).

Regarding `COc1ccc(NC(=O)COC(=O)c2nn(C)c(=O)c3ccccc23)cc1Cl`, the “activity change, negative = inhibition” value was -4.42% (inactive).

Consider `O=C(NCc1ccc2c(c1)CCN2C(=O)c1ccccc1)Nc1cc(F)ccc1F`, for which the Potency is 8.91 µM (active).

On to `COCCNC(=O)COc1cc(O)c2c(=O)cc(-c3ccccc3)oc2c1`, for which the “activity change, negative = inhibition” value is -3.95% (inactive).

For the compound `Cc1ccc(CC(=O)NCc2ccc(COC(C)C)cc2)cc1`, the “activity change, negative = inhibition” value is 8.49% (inactive).

As for `O=C1CCSc2c1cccc2C(=O)NCc1ccccc1Cl`, the “activity change, negative = inhibition” value was 28.6% (inactive).

On to `CC(C)c1ccc2oc(=O)cc(CN3CCN(Cc4ccccc4)CC3)c2c1`, for which the “activity change, negative = inhibition” value was -10.3% (inactive).

Take `CCC(C)NC(=O)CSc1ncc(-c2cccc(Br)c2)o1` (stereo unspecified): the “activity change, negative = inhibition” value was -19.2% (inactive).

On to `CCc1cccc(-n2nnc(-c3nsc(NC(=O)c4ccc(C)cc4)n3)c2C)c1`, for which the “activity change, negative = inhibition” value was -4.67% (inactive).

For `CCOc1ccccc1OCC(=O)Nc1cccc2ncccc12`, the Potency is 8.91 µM (active).

Consider `COC(=O)c1ccc(C2C(c3ccccc3)=C(O)C(=O)N2c2ccc(Cl)cc2)cc1` (stereo unspecified), for which the “activity change, negative = inhibition” value was 16.2% (inactive).

Regarding `COc1ccc(NC(=O)c2cccc(-n3cccc3)c2)c(OC)c1`, the “activity change, negative = inhibition” value is 21.8% (inactive).

Consider `N#Cc1ccc(-c2ccc(OCc3ccccc3C#N)cc2)cc1`, for which the “activity change, negative = inhibition” value was 16.3% (inactive).

As to `O=C(NCc1cccs1)C1CCN(c2nccn3nc(-c4ccccc4)cc23)CC1`, the “activity change, negative = inhibition” value was 11.8% (inactive).

Turning to `Cc1[nH]c2ccccc2c1C(C(=O)O)N1CCN(Cc2ccccn2)CC1` (stereo unspecified), the “activity change, negative = inhibition” value was -14.3% (inactive).

Take `COc1ccc2cc(CNC(=O)c3nccnc3N)ccc2c1`: the Potency is 22.4 µM (active).

Turning to `O=C(CNS(=O)(=O)c1cccs1)N1CCN(c2ccccc2Cl)CC1`, the “activity change, negative = inhibition” value was 4.67% (inactive).

`CCc1cccc(NC(=O)c2ccc3c(c2)NC(=O)CS3)c1`: the “activity change, negative = inhibition” value was -4.7% (inactive).

As to `C=C(C)CN1CCN(CCO)CC1`, the “activity change, negative = inhibition” value was 4.64% (inactive).

Consider `Cc1cccc(NC(=O)CN2CCCN(c3ncc(C(F)(F)F)cc3Cl)CC2)c1`, for which the “activity change, negative = inhibition” value was -9.07% (inactive).

On to `COc1ccc(/C=C/c2ccc3cccc(O)c3n2)cc1OC`, for which the “activity change, negative = inhibition” value is 22.5% (inactive).

With `CC(C)Oc1ccc(C(O)(CC[N+](C)(C)C)C2CCCCC2)cc1` (stereo unspecified), the “activity change, negative = inhibition” value was -5.33% (inactive).

As to `COc1ccc(S(=O)(=O)N2CCC(C(=O)NCc3cccnc3)CC2)cc1`, the “activity change, negative = inhibition” value is 13% (inactive).

Consider `Nc1nccnc1C(=O)NCc1ccnc(Oc2ccccc2)c1`, for which the Potency was 31.6 µM (active).

For `Cc1c(C)[n+](=O)c2cc(F)c(F)cc2n1[O-]`, the “activity change, negative = inhibition” value is 21.4% (inactive).

In the case of `COc1ccc(Br)cc1COc1ccc(C#N)cc1`, the “activity change, negative = inhibition” value is 16.7% (inactive).

As for `COc1ccc(NC(C)=O)cc1NC(=O)/C=C/c1nc2ccccc2o1`, the “activity change, negative = inhibition” value was -14.9% (inactive).

For `N#Cc1cn(C2CC2)c(=O)n(Cc2coc(-c3cccc(Cl)c3)n2)c1=O`, the “activity change, negative = inhibition” value was -10.6% (inactive).
